# The entries come from a sample that favours hits as a whole.
# Dicer inh = inhibitors of Dicer pre-microRNA processing, primary screen, biochemical, cat-ELCCA, chemiluminescence | cat-ELCCA pre-miR-21 Dicer processing; hits give high values | actives 6% (n = 47,000) | z-score at 25 µM | AID 1347074, 2019; in the data active = z-score above about 3, passing the limit was not always enough;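 note: plate controls were vehicle for no effect and no enzyme for full effect; higher signal means more uncleaved substrate so more Dicer inhibition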
# * marks the source's active call; other numbers are inactive results.
SMILES,Dicer inh
Nc1nc2c(c(=O)[nH]1)C(c1c(F)cccc1Cl)CC(=O)N2 (configuration not stated),-1.2
CCN(CC)CCNc1ncnc2c1sc1nc(CC(C)C)c3c(c12)CC(C)(C)OC3,0.09
O=C1c2ccccc2C(=O)N1CN(Cc1ccc2c(c1)OCO2)CN1C(=O)c2ccccc2C1=O,-1.2
OC[C@H]1O[C@@H](Sc2ccccc2)[C@H](O)[C@@H](O)[C@H]1O,-1.4
CCOC(=O)C1C2C=CC3(CN(c4ccc(CC)cc4)C(=O)C13)O2 (configuration not stated),-0.36
COc1ccc(C(=O)COC(=O)c2ccc(N3C(=O)C4CC=CCC4C3=O)cc2)cc1 (configuration not stated),0.35
CC1=NN(c2ccccc2)C(C2=C(C)CCCC2(C)C)C1 (configuration not stated),3.2*
Cc1ccc(C)n1-c1ccc(Cl)c(C(=O)O)c1,8.2*
COC(OC)c1ccc(C#N)c(SC)n1,0
O=C1C(=O)C(c2ccccc2)C(=O)C1c1ccccc1 (configuration not stated),1.6
CC(C)c1ccc(NC(=S)NNC(=O)NC(=O)c2csc([N+](=O)[O-])c2)cc1,4.7*
COc1ccc(-c2noc(CSc3nc4ccccc4[nH]3)n2)c(OC)c1,1.4
COCCCNC(=S)N1CCN(c2ccc([N+](=O)[O-])cn2)CC1,-3.4
Cc1cc(NC(=O)C2Sc3nnc(C)n3NC2c2ccc(Cl)cc2)ccc1Br (configuration not stated),3.7*
CSc1n[nH]c(C23CC4CC(CC(C4)C2)C3)n1,1
CC1=C(OS(=O)(=O)c2cc(C)c(Cl)cc2Cl)C(=O)CC1,-0.67
CCOC(=O)c1c(NC(=O)c2nc3ncccn3n2)sc2c1CCC2,0.2
CCOC(=O)C1=C(C)N(c2ccccc2)C(=O)C1,2
Cc1ccc(Oc2c(C)nc(N)[nH]c2=O)cc1,0.66
Cc1cc(C)nc(Nc2nc3ccccc3o2)n1,4.6*
CCn1cnc2cc(NCc3ccco3)ccc21,1.6
CC1(C)CC2(C)OC(=O)c3ccccc3N2C(=S)N1 (configuration not stated),-0.95
COC(=O)c1ccc(C2Oc3ccccc3C3CC(c4ccccc4O)=NN32)cc1 (configuration not stated),0.57
CC(C)Sc1nc(N2CCCC2)c2c(c1C#N)CC(C)(C)OC2,-0.59
C=CCN1C(=O)C(O)(CC(=O)c2ccc(C)cc2)c2ccccc21 (configuration not stated),-0.13
SMILES,Dicer inh
C=CCOC(=O)C1=C(C)NC2=C(C(=O)CCC2)C1c1cccc(Br)c1 (configuration not stated),-0.02
O=C(Oc1cccc2cccnc12)c1ccc2c(c1)-c1ccccc1C2=O,-0.05
Cc1cc(C)c(/C=N/Nc2ccc([N+](=O)[O-])cc2)[nH]1,2
CC(=O)OCC12c3ccccc3C(COC(C)=O)(c3ccccc31)C1C(=O)N(c3ccccc3)C(=O)C12 (configuration not stated),0.93
Cc1cccc(C)c1OCC(O)Cn1c(C)[n+](C)c2ccccc21 (configuration not stated),-0.63
CC1=C(C(=O)OC2CCCCC2)C(c2coc3ccc(Cl)cc3c2=O)C2=C(CC(C)(C)CC2=O)N1 (configuration not stated),2.4
CC(=O)NNc1ccc(C(F)(F)F)cn1,-0.52
Clc1ccc(CNc2nc3ccccc3n2CCN2CCCCC2)cc1,3.2*
C=CCN1C(=O)C2(/C(=C(/O)c3ccc(C)c(F)c3)C(=O)C(=O)N2CCN(C)C)c2ccccc21 (configuration not stated),0.78
S=C(NCCc1ccccn1)NN1C2CSC1CS2,-4.3
O=C(COC(=O)c1cccc(S(=O)(=O)N2CCSCC2)c1)c1ccccc1,1
Cc1cccc(C(=O)N(C)C2CCCCC2)c1C,-1.1
O=C(CSc1ccc2ccccc2n1)Nc1nsc(-c2ccccc2)n1,2.1
COC(=O)C1=C(C)NC2=C(C(=O)CC(C)(C)C2)C1c1ccc(N(C)C)cc1 (configuration not stated),82
CCc1ccc(Oc2ccc(C(F)(F)F)cc2[N+](=O)[O-])cc1C,-0.38
COC(=O)C1=C(C)NC(C)=C(C(=O)OC(C)C)C1c1cccc2nonc12 (configuration not stated),-0.72
O=C(c1ccccc1)c1sc(Nc2ccccc2)nc1-c1ccccc1,-1.2
O=C(c1sc2cc(F)ccc2c1Cl)N1CCc2ccccc2C1,1.7
COC(=O)C1=C(C)NC2=C(C(=O)CCC2)C1c1ccc(SC)cc1 (configuration not stated),1.7
N#C/C(=C\C=C\c1ccccc1)C(N)=S,-1.9
O=C(O)CCC(C(=O)O)N1C(=O)c2ccccc2C1=O (configuration not stated),3.2*
COC(=O)C1(C(=O)OC)C2C3C4CC5C6C4C2C6C1C53 (configuration not stated),5.4*
CN(C)c1ccc(-n2nnnc2SCC(=O)Nc2ccc(OC(F)(F)F)cc2)cc1,-0.39
c1cc2c(cc1COCc1ccc3c(c1)CCO3)CCO2,-1.9
N#Cc1c(NC(=O)c2ccccc2C(=O)O)sc2c1CCCC2,1.3
SMILES,Dicer inh
O=C(NC(=S)Nc1c(Cl)cccc1Cl)c1ccccc1,0.31
O=C(CSc1nc2ccccc2c(=O)[nH]1)Nc1cccc2nsnc12,-0.43
O=c1[nH]c2c(sc3nnc(-c4ccccc4)c(-c4ccccc4)c32)c(=O)n1-c1cccc(Cl)c1,2.8
CCc1ccc(C2c3c(oc4ccccc4c3=O)C(=O)N2c2nc(C)c(C(=O)OC)s2)cc1 (configuration not stated),1
O=c1nc(Nc2ccc(OC(F)(F)F)cc2)c2ccccc2o1,0.39
COCCCN1C(=O)C(=O)/C(=C(\O)c2ccc(C)c(F)c2)C12C(=O)N(C)c1ccccc12 (configuration not stated),46
CCN(CC)CCN1C(=O)C(=O)c2ccccc21,-0.56
COC(=O)C1=C(C)NC2=C(C(=O)CC(C)(C)C2)C1c1ccccn1 (configuration not stated),0.16
O=C(CSc1nc(-c2cccs2)cc(C(F)(F)F)n1)NCc1ccco1,0.51
O=C(O)CNC(=O)c1cccc(Cl)c1,0.67
Oc1ccc(/C=N/NC(=S)NC2CC3CCC2C3)cc1 (configuration not stated),24*
COCCNc1cc(C)nc2ccc(C)cc12,-1.1
CCCn1c(SCCO)nc2c1c(=O)[nH]c(=O)n2C,-0.29
NC(=O)CCS(=O)CCC(N)=O,-1.8
CC(=O)CSc1n[nH]c(CN2c3ccccc3Sc3ccccc32)n1,3.5*
CCOC(=O)c1cccc(C(=O)Oc2ccccc2)n1,6.2*
S=C(NNc1ccccc1)c1ccccc1,5.2*
CN(C)c1ccc(C2C(C#N)=C3N=C(N)c4ccccc4N3C3=C2C(=O)CC(C)(C)C3)cc1 (configuration not stated),6.9*
Clc1cccc(Cl)c1CSc1nc2ccccc2n2cccc12,-0.6
O=C(O)c1ccc(N2Cc3ccccc3C2)cc1,-1.5
CCOC(=O)C1=C(C)Nc2ncnn2C1c1ccncc1 (configuration not stated),-0.4
CC1CCCC(C)N1C(=O)Cn1cc(C(=O)C2CC2)c2ccccc21 (configuration not stated),1.9
CCOC(=O)C1=C(C)N=C2SC(CC)C(=O)N2C1c1ccc(OC)c(OC)c1 (configuration not stated),-0.55
C=CCOc1ccc(C2c3c(oc4ccccc4c3=O)C(=O)N2c2nc(C)c(C)s2)cc1OCC (configuration not stated),-0.99
O=C1NNC(c2ccccc2)C1c1ccccc1 (configuration not stated),3.5*
CCOC(=O)c1cn(Cc2ccccc2)c2cc(C)nn2c1=O,-0.01
Cc1cccc(N2C(=O)C3C4C=CC(C4)C3C2=O)n1 (configuration not stated),-0.23
CCC(=O)Nc1sc(C(=O)OC)c(C)c1C(=O)OC,-0.34

# High-throughput results deposited in PubChem BioAssay by Center for Chemical Genomics, University of Michigan.
